Laboratory results: the supplement of paper PMC12494721
Counter-ions that a name gives are not always drawn.

Columns and labels:
Conditions in all cases: incubation time: 27 h, anaerobic, 37 °C;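 for the amine columns active = adjusted P below 0.05 in both replicates with a change the same way and a mean fold change under 0.8 or over 1.25; inactive = the rest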
[1] = tested on: Clostridium sporogenes DSM 1664; assay: growth (OD595) fold change vs plate DMSO controls (fold change (ratio)); higher = more growth
How it was run: (§1)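 Anaerobic 27 h, 37 °C mGAM 96-well cultures were shaken, then read for absorbance at 595 nm. Values were blank-subtracted and corrected for compound background using 20 µM compound solutions in water. A calibration factor of 5 converted them to OD. Growth is the fold change versus the median of plate DMSO controls. Fold changes above 1.5 were set to NA, and values are the mean of 2 biological replicates.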

Escherichia coli IAI1 [2] = assay: as above
How it was run: as §1

[3] = tested on: Klebsiella aerogenes DSM 30053; assay: as above
How it was run: as §1

[4] = tested on: Ruminococcus gnavus DSM 108212; assay: as above
How it was run: as §1

[5] = tested on: Klebsiella aerogenes DSM 30053; assay: fold change of Histamine concentration vs plate DMSO controls (fold change (ratio)); higher = more amine produced, active = hit call of the paper (significant change in both replicates, either direction)
How it was run: (§2)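 Extracts of whole anaerobic mGAM cultures were analysed for amines by LC–triple-quadrupole MS with dynamic MRM and external calibration curves, with drift corrected within batch. Four gut strains were grown at 37 °C for 27 h in 80 µL wells with compounds at 20 µM final, sweeteners at 50 µM final. Each value expresses fold change over plate DMSO controls. The average of 2 biological replicates is shown.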

[6] = tested on: Clostridium sporogenes DSM 1664; assay: fold change of Tryptamine concentration vs plate DMSO controls (fold change (ratio)); higher = more amine produced, active = hit call of the paper (significant change in both replicates, either direction)
How it was run: as §2

[7] = tested on: Ruminococcus gnavus DSM 108212; assay: as above
How it was run: as §2

Escherichia coli IAI1 [8] = assay: fold change of Putrescine concentration vs plate DMSO controls (fold change (ratio)); higher = more amine produced, active = hit call of the paper (significant change in both replicates, either direction)
How it was run: as §2

[9] = tested on: Klebsiella aerogenes DSM 30053; assay: as above
How it was run: as §2

Escherichia coli IAI1 [10] = assay: fold change of Cadaverine concentration vs plate DMSO controls (fold change (ratio)); higher = more amine produced, active = hit call of the paper (significant change in both replicates, either direction)
How it was run: as §2

[11] = tested on: Klebsiella aerogenes DSM 30053; assay: as above
How it was run: as §2

[12] = tested on: Ruminococcus gnavus DSM 108212; assay: fold change of 2-Phenylethylamine concentration vs plate DMSO controls (fold change (ratio)); higher = more amine produced, active = hit call of the paper (significant change in both replicates, either direction)
How it was run: as §2

Structure (SMILES) | growth [1] | growth (Escherichia coli IAI1 [2]) | growth [3] | growth [4] | fold change of Histamine concentration [5] | fold change of Tryptamine concentration [6] | fold change of Tryptamine concentration [7] | fold change of Putrescine concentration (Escherichia coli IAI1 [8]) | fold change of Putrescine concentration [9] | fold change of Cadaverine concentration (Escherichia coli IAI1 [10]) | fold change of Cadaverine concentration [11] | fold change of 2-Phenylethylamine concentration [12]
CC(C)=CCC1C(=O)N(c2ccccc2)N(c2ccccc2)C1=O [Feprazone] (20 µM) | 1.07 | 0.999 | 1.01 | 1.04 | 0.971 (inactive) | 1.02 (inactive) | 1.01 (inactive) | 1.02 (inactive) | 1.02 (inactive) | 0.996 (inactive) | 1 (inactive) | 1.03 (inactive)
CCCCC1C(=O)N(c2ccccc2)N(c2ccccc2)C1=O [Phenylbutazone] (20 µM) | 1.03 | 0.993 | 1.01 | 1.02 | 1.05 (inactive) | 0.986 (inactive) | 0.969 (inactive) | 0.992 (inactive) | 1.05 (inactive) | 1.01 (inactive) | 1.04 (inactive) | 0.878 (inactive)
C=CCc1ccc(OC)c(OC)c1 [Methyleugenol] (20 µM) | 0.942 | 1.08 | 0.993 | 1.06 | 0.992 (inactive) | 0.986 (inactive) | 1.02 (inactive) | 1.02 (inactive) | 0.921 (inactive) | 0.988 (inactive) | 1.15 (inactive) | 1.02 (inactive)
Nc1nc2n[nH]nc2c(=O)[nH]1 [Azaguanine-8] (20 µM) | 0.886 | 1.05 | 1.01 | 0.846 | 1.04 (inactive) | 0.988 (inactive) | 0.924 (inactive) | 1.01 (inactive) | 0.968 (inactive) | 1.01 (inactive) | 1.03 (inactive) | 0.882 (inactive)
Oc1c(Cl)cc(Cl)c2cccnc12 [Chloroxine] (20 µM) | 1.12 | 0.966 | 1.02 | 0.369 | 0.921 (inactive) | 1.02 (inactive) | 0.589 (active) | 0.945 (inactive) | 0.981 (inactive) | 1.31 (active) | 1.01 (inactive) | 0.681 (inactive)
CC[C@H]1OC(=O)[C@H](C)[C@@H](O[C@H]2C[C@@](C)(OC)[C@@H](O)[C@H](C)O2)[C@H](C)[C@@H](O[C@@H]2O[C@H](C)C[C@H](N(C)C)[C@H]2O)[C@](C)(OC)C[C@@H](C)C(=O)[C@H](C)[C@@H](O)[C@]1(C)O [Clarithromycin] (20 µM) | 0 | 0.665 | 0.941 | 0.257 | 0.636 (inactive) | 0.0515 (active) | 0.11 (active) | 0.434 (inactive) | 0.888 (inactive) | 0.944 (inactive) | 1.03 (inactive) | 0.118 (active)
CC(C(=O)O)c1cccc(Oc2ccccc2)c1 (stereo not drawn) [Fenoprofen calcium salt dihydrate] (20 µM) | 0.882 | 0.997 | 1.04 | 1.21 | 0.981 (inactive) | 0.945 (inactive) | 0.951 (inactive) | 0.976 (inactive) | 0.983 (inactive) | 1.03 (inactive) | 1 (inactive) | 0.937 (inactive)
Cn1cc([S+](C)[O-])c(=O)c2ccc(F)cc21 (stereo not drawn) [Flosequinan] (20 µM) | 0.995 | 1 | 1.01 | 1.06 | 1.03 (inactive) | 0.946 (inactive) | 0.958 (inactive) | 0.994 (inactive) | 1.02 (inactive) | 1.04 (inactive) | 0.999 (inactive) | 0.938 (inactive)
Clc1ccc2c(c1)C(N1CCNCC1)=Nc1ccccc1O2 [Amoxapine] (20 µM) | 1.21 | 1.03 | 1.01 | 1.37 | 0.961 (inactive) | 0.943 (inactive) | 0.983 (inactive) | 0.994 (inactive) | 0.974 (inactive) | 1.02 (inactive) | 1 (inactive) | 0.952 (inactive)
NCCc1cc[nH]n1 [Betazole hydrochloride] (20 µM) | 1.01 | 0.989 | 1.03 | 1.02 | 0.96 (inactive) | 1 (inactive) | 1.04 (inactive) | 0.987 (inactive) | 1.02 (inactive) | 1 (inactive) | 1 (inactive) | 1.02 (inactive)
OCCN1C[C@H](O)[C@@H](O)[C@H](O)[C@H]1CO [Miglitol] (20 µM) | 1.09 | 1.01 | 1.02 | 1.05 | 1.02 (inactive) | 1 (inactive) | 1.02 (inactive) | 1 (inactive) | 1.01 (inactive) | 0.964 (inactive) | 1.01 (inactive) | 1.03 (inactive)
O=c1[nH]cc(F)c(=O)[nH]1 [5-fluorouracil] (20 µM) | 1.2 | 0.87 | 0.897 | 1.21 | 0.728 (inactive) | 0.767 (inactive) | 0.917 (inactive) | 0.626 (inactive) | 0.961 (inactive) | 0.945 (inactive) | 0.979 (inactive) | 0.918 (inactive)
Cn1cc(C(=O)Nc2ccccc2-c2cc(F)c(F)c(F)c2)c(C(F)F)n1 (20 µM) | 1.04 | 0.97 | 0.98 | 0.98 | 1.02 (inactive) | 1.03 (inactive) | 0.986 (inactive) | 1.02 (inactive) | 1.02 (inactive) | 1.01 (inactive) | 0.989 (inactive) | 0.966 (inactive)
O=C(CCCl)NCc1ccccc1 [Beclamide] (20 µM) | 1.18 | 1.02 | 1 | 1.07 | 1.03 (inactive) | 1.02 (inactive) | 1.02 (inactive) | 1.01 (inactive) | 1.01 (inactive) | 1.04 (inactive) | 0.996 (inactive) | 1.03 (inactive)
OC[C@H]1OC(O)[C@H](O)[C@H](O)[C@@H]1O (stereo partly drawn) [D-allose] (50 µM) | 1.08 | 0.999 | 0.98 | 1.07 | 0.99 (inactive) | 1.02 (inactive) | 0.896 (inactive) | 1 (inactive) | 1.01 (inactive) | 1.07 (inactive) | 0.993 (inactive) | 0.886 (inactive)
N=C(N)NCCN1CCCCCCC1 [Guanethidine sulfate] (20 µM) | 1.13 | 0.988 | 1.1 | 0.933 | 0.834 (inactive) | 1.07 (inactive) | 1.1 (inactive) | 0.97 (inactive) | 0.953 (inactive) | 0.9 (inactive) | 1.04 (inactive) | 1.11 (inactive)
CC(=O)Oc1ccc(C(=C2CCCCC2)c2ccc(OC(C)=O)cc2)cc1 [Cyclofenil] (20 µM) | 0.924 | 1.04 | 1.03 | 0.991 | 0.983 (inactive) | 0.873 (inactive) | 0.953 (inactive) | 1.05 (inactive) | 0.997 (inactive) | 0.997 (inactive) | 1 (inactive) | 0.942 (inactive)
CCCNC(=O)NS(=O)(=O)c1ccc(Cl)cc1 [Chlorpropamide] (20 µM) | 0.913 | 1.03 | 0.983 | 1.03 | 1.17 (inactive) | 0.956 (inactive) | 1.13 (inactive) | 0.938 (inactive) | 1.03 (inactive) | 0.993 (inactive) | 1.1 (inactive) | 1.31 (active)
CCN(CC)CCNc1ccc(CO)c2sc3ccccc3c(=O)c12 [Hycanthone] (20 µM) | 1.05 | 1.03 | 1.03 | 0.939 | 0.979 (inactive) | 0.791 (active) | 0.917 (inactive) | 1.01 (inactive) | 0.993 (inactive) | 0.967 (inactive) | 1.01 (inactive) | 0.917 (inactive)
O=C(O)/C=C/c1ccc(Cn2ccnc2)cc1 [Ozagrel hydrochloride] (20 µM) | 0.923 | 0.982 | 0.994 | 0.975 | 1.02 (inactive) | 1.01 (inactive) | 1.04 (inactive) | 1.01 (inactive) | 0.993 (inactive) | 1.01 (inactive) | 0.986 (inactive) | 0.999 (inactive)
Cc1c(OCC(F)(F)F)ccnc1C[S+]([O-])c1nc2ccccc2[nH]1 (stereo not drawn) [Lansoprazole] (20 µM) | 1 | 1.06 | 1.01 | 1.02 | 1.03 (inactive) | 1.02 (inactive) | 0.974 (inactive) | 1.03 (inactive) | 1.01 (inactive) | 1.03 (inactive) | 1.01 (inactive) | 0.971 (inactive)
Nc1cccc2c1C(=O)N(C1CCC(=O)NC1=O)C2=O (stereo not drawn) [Pomalidomide] (20 µM) | 1.09 | 1.02 | 1.02 | 1.04 | 1.13 (inactive) | 1.12 (inactive) | 1.03 (inactive) | 0.938 (inactive) | 1.04 (inactive) | 0.954 (inactive) | 1.03 (inactive) | 1.07 (inactive)
Cc1ncc(CO)c(CO)c1O [Pyridoxine hydrochloride] (20 µM) | 1.06 | 0.974 | 1.06 | 1.01 | 0.916 (inactive) | 1.05 (inactive) | 1.02 (inactive) | 0.925 (inactive) | 0.989 (inactive) | 1.06 (inactive) | 1.02 (inactive) | 1.01 (inactive)
Cc1ccc(S(=O)(=O)NCl)cc1 [Chloramine-T hydrate] (20 µM) | 0.97 | 0.978 | 1.11 | 1.07 | 0.912 (inactive) | 0.931 (inactive) | 0.992 (inactive) | 1.01 (inactive) | 1.03 (inactive) | 1.01 (inactive) | 1.02 (inactive) | 0.935 (inactive)
